Screening results from PubChem.
Most compounds without a hit are left out; they make up all but 3.3% or so of the library.
NPSR antagonist: blocks cAMP signaling of the human neuropeptide S receptor. Q6W5P4. CHO-NPSR cells, cAMP TR-FRET, antagonist mode. Potency, µM (series often up to 38.3 µM), without a hit: at the top dose activity change, negative = inhibition, most hits filed as inhibitors. 220,000 compounds, 1% hits; also: nearly all actives have a fitted effect of over 50% in size
Target sequence (Q6W5P4 whole entry, looked up): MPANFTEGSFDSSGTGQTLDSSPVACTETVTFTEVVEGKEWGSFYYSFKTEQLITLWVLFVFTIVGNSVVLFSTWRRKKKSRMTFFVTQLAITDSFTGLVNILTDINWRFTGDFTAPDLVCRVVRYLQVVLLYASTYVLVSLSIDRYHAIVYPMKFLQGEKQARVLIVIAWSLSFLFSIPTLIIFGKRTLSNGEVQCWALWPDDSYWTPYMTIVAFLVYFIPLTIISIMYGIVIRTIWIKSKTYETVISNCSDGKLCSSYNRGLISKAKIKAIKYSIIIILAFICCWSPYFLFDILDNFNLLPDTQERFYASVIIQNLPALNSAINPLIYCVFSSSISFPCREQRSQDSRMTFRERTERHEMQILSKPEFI
Tau fluor cs: counter-screen for tau fibril formation inhibitors; tau K18 P301L Alexa594 fluorescence, heparin fibrillization; Potency, µM (doses to about 57.7 µM), for inactives: at the highest dose activity change, negative = decrease; 280,000 compounds, 0.93% hits; also: nearly all actives have a fitted effect of over 55% in size
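Human tau K18 P301L (15 uM unlabeled, 0.24 uM Alexa 594-labeled) in 100 mM sodium acetate pH 7 with 20 uM heparin, 6 hr at 37 C. ThT 30 uM added, 1 hr ambient; Alexa 594 FP and total fluorescence read at 555/632 nm.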
Tau FP inhib: blocks human tau fibril formation measured by polarization. P10636. K18 P301L tau heparin fibrillization, Alexa594 FP, 6 h. Potency, µM (titrated, usually from 57.7 µM), inactives show at the top dose activity, negative = inhibition, usual class: inhibitors. 280,000 compounds, 0.39% hits; also: nearly all actives have a fitted effect of over 55% in size
Target sequence (P10636 561-689 P618L limits assumed): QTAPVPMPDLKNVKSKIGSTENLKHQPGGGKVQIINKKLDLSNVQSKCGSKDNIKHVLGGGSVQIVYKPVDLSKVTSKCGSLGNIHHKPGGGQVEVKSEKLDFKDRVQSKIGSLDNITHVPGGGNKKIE
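Compound effects on tau fibrillization are measured by Alexa 594 fluorescence polarization (ex 555, em 632 nm). K18 P301L tau is used at 15 uM with 0.24 uM labeled tracer, and 20 uM heparin induces aggregation over 6 hr at 37 C.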
Tau ThT inhib: blocks human tau fibril formation measured by thioflavin T | P10636 | recombinant tau K18 P301L (four-repeat tau fragment), heparin-induced fibrillization, ThT fluorescence | Potency, µM (doses to about 57.4 µM), inactives show at the highest dose activity, negative = inhibition, hits mostly inhibitors | 270,000 compounds, 2.1% hits | AID 1460; also: nearly all actives have a fitted effect of over 55% in size
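Recombinant human tau K18 fragment […] carrying P301L, 15 uM unlabeled plus 0.24 uM Alexa 594-labeled, was fibrillized with 20 uM heparin in 100 mM sodium acetate pH 7 for 6 hr at 37 C; 30 uM ThT fluorescence read after 1 hr.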
Luc counter: Kinase-Glo luciferase inhibition (counter-screen) | Kinase-Glo luciferase, ATP luminescence, 8 min | Potency, µM (titrated, usually from 38.3 µM), without a hit: at the highest dose activity change, negative = inhibition, actives largely listed as inhibitors | 200,000 compounds, 0.28% hits; also: nearly all actives have a fitted effect of over 60% in size
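Recombinant Kinase-Glo luciferase, 10 uM ATP (linear range), luciferin; imidazole pH 7.2 / KCl / MgCl2 / Tween / BSA buffer; 8 min RT; luminescence.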
* marks the source's active call; other numbers are inactive results; u = inconclusive; x = not tested or not shown; [ ] = remark or other dose. Calls follow the shape of the dose curve; as a rule, active = well fitted curve in the direction sought with a large enough effect; inconclusive = small, poorly fitted or top-dose-only effect, or another doubt; inactive = no such curve, though single readings can be large; an effect the other way counts as inactive or inconclusive. % is scaled to controls: 0 for no effect and ±100 for the full control effect; potency is read from the fitted curve at half-maximal effect.

SMILES	NPSR antagonist	Tau fluor cs	Tau FP inhib	Tau ThT inhib	Luc counter
CCc1ccc(NC(=O)Cn2c(=O)c3cccn3c3ccccc32)cc1	x	u	20µM*	12%	x
COc1ccc(NC(=S)Nc2cccc([N+](=O)[O-])c2)cc1	-9%[46.1 µM]	-20%	6%	-18%	1%
CCCc1ccc(O)c(N=Cc2cc(Br)cc(OCC)c2O)c1	-32%	-23%	-11%	14µM*	-3%
CC(C)(C)OC(=O)NCCc1nnc(SCC(=O)Nc2ccc(Br)cc2)o1	23%	-23%	-10%	-9%	x
COc1cc(NC(=O)C2CCN(S(=O)(=O)c3c(C)noc3/C=C/c3cccs3)CC2)cc(OC)c1	x	u	u	3%	x
COc1cccc(-n2c(SCc3cc(=O)oc4cc(O)c(O)cc34)nc3ccccc3c2=O)c1	-15%	14µM*[quencher]	u	25µM*	2%
CC1CCN(S(=O)(=O)c2cn(CC(=O)Nc3cccc(C(F)(F)F)c3)c(=O)c3ccccc23)CC1	x	u	u	4%	x
COc1cccc(-n2c(SCC(=O)Nc3nnc(C)s3)nc3c([nH]c4ccccc43)c2=O)c1	x	-25%	-8%	9%	x
N#C/C(=C\c1ccco1)c1nc2ccccc2s1	-11%	-27%	-9%	u	u
COc1cc(/C=C(\C#N)c2nc3ccccc3s2)cc([N+](=O)[O-])c1O	-50%	16µM*[quencher]	-3%	1.4µM*	-6%
Cc1ccc(NC(=O)c2ccco2)c([N+](=O)[O-])c1	13%	-14%	0%	-13%	-4%
COc1ccc(N(Cc2cccs2)C(=O)COc2ccc(C(C)C)cc2)cc1	x	-6%	9%	-13%	x
O=C(OCn1ncc(Br)c(Br)c1=O)c1ccc(F)cc1	2.5µM*	-6%	u	u	-4%
CC[C@@H]1Cn2c(c3nc(-c4ccccc4)nc-3n(C)c2=O)N1	x	-18%	-2%	u	-2%
O=C(Nc1ccc(Cl)cc1)c1cnn2c1NC(c1ccccc1)=CC2c1ccccc1 (stereo not drawn)	x	10µM*[quencher]	u	u	x
COc1ccc(O[C@H]2C=C[C@@H](c3ccccc3)O[C@H]2COC(=O)CC/C(C)=N\O[C@@H](C)c2cn([C@H]3COC[C@H]3O)nn2)cc1	x	-10%[11.6 µM]	5%[11.6 µM]	-9%[11.5 µM]	x
COc1ccc(/C=C2\SC(=S)N(CC3CCCO3)C2=O)cc1 (stereo not drawn)	-1%	-27%	-10%	u	x
Fc1ccccc1CN1CCCN(C(=S)Nc2cccc(Cl)c2)C1	-16%	u	32µM*	5%	4%
O=C(Cc1cccs1)NCCSc1c(-c2ccc(Cl)cc2)[nH]c2ccccc12	10µM*	7.1µM*[quencher]	-14%	-15%	1%
Cc1cc(Nc2cccc(C(F)(F)F)c2)nc2ccc(NC(=O)Cc3ccc(Cl)cc3)cc12	x	7.9µM*[quencher]	u	u	x
COc1ccc2c(c1)O[C@@H](c1ccc3c(c1)OCO3)[C@H](OC(=O)Nc1cc(OC)c(OC)c(OC)c1)C2=O	-24%	u	2%	u	6%
O=C(c1ccc2c(c1)CCCC2)N1CCN(c2nc3ccc(F)cc3s2)CC1	x	2%	6%	-12%	x
COc1ccc(CSc2nc3ncccc3[nH]2)cc1	x	-3%	4%	-3%	x
O=S(=O)(c1ccc(Cl)cc1)N1CCC(N2CCOCC2)CC1	-4%[46.1 µM]	-9%	-4%	-15%	-4%
Cc1ccc(Sc2ccc(/C=C3/C(=O)NN(c4ccccc4)C3=O)o2)cc1	u	u	-13%	13µM*	x
SMILES	NPSR antagonist	Tau fluor cs	Tau FP inhib	Tau ThT inhib	Luc counter
CCc1nnc(NS(=O)(=O)c2ccc(Nc3ccc([N+](=O)[O-])c4nonc34)cc2)s1	-4%	-14%	4%	14µM*	-13%
NC(=O)CC(NC(=O)Cc1cccc2ccccc12)c1ccc(N2CCc3ccccc3C2)c([N+](=O)[O-])c1 (stereo not drawn)	-31%	u	-2%	11µM*	x
O=C(NCc1ccccc1Cl)c1cc2ccccc2o1	x	-13%	-9%	-8%	x
CCN(c1ccc(OC)cc1)S(=O)(=O)c1nnc(NC(=O)c2ccccc2Cl)s1	x	-15%	9%	-18%	x
O=S(=O)(Nn1c(O)c(C=C2N=c3ccccc3=N2)sc1=S)c1ccccc1	44%	u	0%	11µM*	x
COc1cc(SC#N)ccc1N=Cc1c(C)[nH]n(-c2ccc(Cl)cc2)c1=O	u	-23%	u	11µM*	-18%
CCCCCCn1c(=O)[nH]c2nc3cc(N)ccc3nc2c1=O	-14%[46.1 µM]	u	u	28µM*	x
O=c1c(N2CCN(c3ccc(F)cc3)CC2)csc2ccc(F)cc12	x	u	u	5µM*	x
